Hit rate of the full screen: of about 5,500 compounds, about 2,000 (36%) were called active. Another 18% or so got no clear call; they are omitted. Rule as the data show it: active = normalized growth mostly below about 0.91 (no sharp cut-off); inconclusive = no clear call, values can overlap the other calls; inactive = mostly above about 0.92. The list shows a part of the results.
Assay: chemical genetic growth profiling, strain panel (AID 1159580);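 also: tested at 20 µM; growth read once vehicle control cultures reached saturation at 30 °C; 1 = growth at the plate median or of vehicle wells; lower values mean less growth of the strain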
Conditions: S. cerevisiae deletion strains, growth OD

Measured: normalized growth

COc1cc(C(=O)O[C@H]2CC[C@@]3(C)[C@@H]4CC[C@H]5[C@]6(O)C[C@H](O)[C@@]7(O)[C@@H](CN8C[C@@H](C)CC[C@H]8[C@@]7(C)O)[C@]6(O)C[C@@]53O[C@]24O)cc(OC)c1OC
inactive: locus YAL021C, strain ccr4, active compounds read low 1 | locus YAL026C, strain drs2, active compounds read low 1.02 | locus YAL030W, strain snc1, active compounds read low 0.996 | locus YBL061C, strain skt5, active compounds read low 0.994 | locus YBR009C, strain hhf1, active compounds read low 1.01 | locus YBR021W, strain FUR4, active compounds read low 1.01 | locus YBR023C, strain chs3, active compounds read low 0.996 | locus YBR171W, strain sec66, active compounds read low 1.02 | locus YBR229C, strain ROT2, active compounds read low 0.955 | locus YBR231C, strain swc5, active compounds read low 0.994 | locus YBR279W, strain paf1, active compounds read low 1.01 | locus YCL011C, strain gbp2, active compounds read low 0.997 | locus YCL016C, strain dcc1, active compounds read low 1 | locus YCL029C, strain bik1, active compounds read low 0.98 | locus YCL061C, strain MRC1, active compounds read low 1 | locus YCL069W, strain vba3, active compounds read low 1 | locus YCR088W, strain abp1, active compounds read low 1.01 | locus YDL005C, strain med2, active compounds read low 0.973 | locus YDL035C, strain GPR1, active compounds read low 1 | locus YDL040C, strain nat1, active compounds read low 1 | locus YDL074C, strain BRE1, active compounds read low 1.03 | locus YDL101C, strain DUN1, active compounds read low 0.989 | locus YDL134C, strain PPH21, active compounds read low 0.979 | locus YDL185W, strain tfp1, active compounds read low 0.978 | locus YDL192W, strain arf1, active compounds read low 1.01 | locus YDR001C, strain nth1, active compounds read low 1.01 | locus YDR069C, strain doa4, active compounds read low 0.998 | locus YDR101C, strain arx1, active compounds read low 1.03 | locus YDR137W, strain rgp1, active compounds read low 0.965 | locus YDR159W, strain sac3, active compounds read low 0.972 | locus YDR162C, strain NBP2, active compounds read low 0.985 | locus YDR195W, strain ref2 0.967 | locus YDR297W, strain sur2, active compounds read low 1.01 | locus YDR318W, strain mcm21, active compounds read low 0.972 | locus YDR334W, strain swr1, active compounds read low 1.01 | locus YDR335W, strain msn5, active compounds read low 1.01 | locus YDR388W, active compounds read low 0.993 | locus YDR392W, strain spt3, active compounds read low 0.996 | locus YDR502C, strain sam2, active compounds read low 1 | locus YEL003W, strain gim4, active compounds read low 1 | locus YEL037C, strain rad23, active compounds read low 1.03 | locus YEL061C, strain CIN8 (second series), active compounds read low 1.02 | locus YEL061C, strain CIN8, active compounds read low 0.993 | locus YER015W, strain faa2, active compounds read low 0.998 | locus YER016W, strain bim1, active compounds read low 0.995 | locus YER110C, active compounds read low 0.975 | locus YER111C, strain swi4, active compounds read low 1 | locus YER155C, strain BEM2 (second series), active compounds read low 1 | locus YER155C, strain BEM2, active compounds read low 0.99 | locus YER167W, strain BCK2, active compounds read low 0.993 | locus YFR010W, strain ubp6, active compounds read low 1.02 | locus YGL078C, strain dbp3, active compounds read low 0.999 | locus YGL086W, strain mad1, active compounds read low 1.05 | locus YGL167C, strain pmr1, active compounds read low 0.999 | locus YGL173C, strain kem1, active compounds read low 1 | locus YGL227W, strain vid30, active compounds read low 1.01 | locus YGL240W, strain doc1, active compounds read low 0.978 | locus YGL248W, strain PDE1, active compounds read low 0.998 | locus YGL253W, strain hxk2, active compounds read low 1 | locus YGR078C, strain PAC10, active compounds read low 0.99 | locus YGR135W, strain pre9, active compounds read low 0.99 | locus YGR229C, strain SMI1, active compounds read low 1.02 | locus YGR252W, strain gcn5, active compounds read low 0.957 | locus YHR013C, strain ard1, active compounds read low 0.962 | locus YHR027C, strain rpn1, active compounds read low 1.01 | locus YHR030C, strain SLT2, active compounds read low 1 | locus YHR079C, strain IRE1 (second series), active compounds read low 0.992 | locus YHR094C, strain hxt1, active compounds read low 0.971 | locus YHR129C, strain ARP1, active compounds read low 0.985 | locus YHR142W, strain chs7, active compounds read low 1.02 | locus YHR200W, strain rpn10, active compounds read low 0.987 | locus YIL066C, strain RNR3, active compounds read low 0.983 | locus YIL073C, strain SPO22, active compounds read low 1.02 | locus YIL125W, strain kgd1, active compounds read low 1 | locus YIR030C, strain dcg1, active compounds read low 0.993 | locus YJL092W, strain hpr5, active compounds read low 1.02 | locus YJL095W, strain BCK1 (second series), active compounds read low 0.993 | locus YJL095W, strain BCK1, active compounds read low 0.998 | locus YJL115W, strain asf1, active compounds read low 1 | locus YJL129C, strain trk1, active compounds read low 1.01 | locus YJL134W, strain LCB3, active compounds read low 0.985 | locus YJL154C, strain vps35, active compounds read low 1.01 | locus YJL164C, strain tpk1, active compounds read low 0.999 | locus YJL166W, strain qcr8, active compounds read low 1.01 | locus YJL168C, strain set2, active compounds read low 0.996 | locus YJL187C, strain SWE1 (second series), active compounds read low 1.01 | locus YJL187C, strain SWE1, active compounds read low 1.01 | locus YJR043C, strain POL32, active compounds read low 0.993 | locus YKL009W, strain mrt4, active compounds read low 0.981 | locus YKL068W, active compounds read low 0.988 | locus YKL085W, strain MDH1 (second series), active compounds read low 1 | locus YKL085W, strain MDH1, active compounds read low 1 | locus YKL160W, strain elf1, active compounds read low 1 | locus YKR001C, strain vps1, active compounds read low 1.06 | locus YKR026C, strain gcn3, active compounds read low 1.01 | locus YKR091W, strain srl3, active compounds read low 1 | locus YLL001W, strain dnm1, active compounds read low 1.01 | locus YLL026W, active compounds read low 0.989 | locus YLL041C, strain sdh2, active compounds read low 1.01 | locus YLR027C, strain aat2, active compounds read low 0.977 | locus YLR039C, strain RIC1, active compounds read low 0.972 | locus YLR058C, strain SHM2, active compounds read low 0.978 | locus YLR102C, strain apc9, active compounds read low 0.985 | locus YLR221C, strain rsa3, active compounds read low 1 | locus YLR258W, strain gsy2, active compounds read low 0.98 | locus YLR262C, strain YPT6 (second series), active compounds read low 0.954 | locus YLR262C, strain YPT6, active compounds read low 0.975 | locus YLR268W, strain sec22, active compounds read low 1.04 | locus YLR320W, strain mms22, active compounds read low 0.986 | locus YLR330W, strain CHS5, active compounds read low 1 | locus YLR342W, strain FKS1 (second series), active compounds read low 1.03 | locus YLR342W, strain FKS1, active compounds read low 0.986 | locus YLR357W, strain rsc2, active compounds read low 0.974 | locus YLR370C, strain arc18, active compounds read low 0.985 | locus YLR371W, strain rom2, active compounds read low 0.991 | locus YLR384C, strain iki3, active compounds read low 0.974 | locus YLR418C, strain cdc73, active compounds read low 0.977 | locus YML016C, strain PPZ1, active compounds read low 0.998 | locus YML032C, strain rad52, active compounds read low 0.96 | locus YML120C, strain ndi1, active compounds read low 1 | locus YML124C, strain tub3, active compounds read low 0.985 | locus YMR058W, strain fet3, active compounds read low 1 | locus YMR078C, strain ctf18, active compounds read low 0.99 | locus YMR125W, strain sto1, active compounds read low 1.02 | locus YMR129W, active compounds read low 1 | locus YMR205C, strain PFK2, active compounds read low 1 | locus YMR223W, strain ubp8, active compounds read low 0.964 | locus YMR231W, strain pep5, active compounds read low 0.999 | locus YMR307W, strain GAS1, active compounds read low 1.07 | locus YNL067W, strain RPL9B, active compounds read low 0.997 | locus YNL071W, strain lat1, active compounds read low 1 | locus YNL153C, strain GIM3, active compounds read low 1.01 | locus YNL209W, strain ssb2, active compounds read low 0.997 | locus YNL233W, strain BNI4, active compounds read low 1.01 | locus YNL248C, strain rpa49, active compounds read low 1.01 | locus YNL250W, strain rad50, active compounds read low 0.977 | locus YNL271C, strain bni1, active compounds read low 0.993 | locus YNL298W, strain CLA4, active compounds read low 0.971 | locus YNL307C, strain MCK1, active compounds read low 0.986 | locus YNL322C, strain KRE1 (second series), active compounds read low 0.989 | locus YNL322C, strain KRE1, active compounds read low 0.996 | locus YNR049C, strain mso1, active compounds read low 0.987 | locus YNR052C, strain pop2, active compounds read low 0.996 | locus YOL012C, strain htz1 1.37 | locus YOL147C, strain pex11, active compounds read low 0.985 | locus YOR001W, strain rrp6, active compounds read low 0.988 | locus YOR061W, strain CKA2, active compounds read low 0.962 | locus YOR069W, strain VPS5, active compounds read low 0.996 | locus YOR070C, strain gyp1, active compounds read low 1.01 | locus YOR080W, strain dia2, active compounds read low 1.01 | locus YOR083W, strain WHI5, active compounds read low 1 | locus YOR106W, strain vam3, active compounds read low 0.999 | locus YOR136W, strain idh2, active compounds read low 0.985 | locus YOR144C, strain elg1, active compounds read low 0.98 | locus YOR184W, strain ser1, active compounds read low 0.976 | locus YOR265W, strain rbl2, active compounds read low 0.983 | locus YOR270C, strain vph1, active compounds read low 1.11 | locus YOR290C, strain snf2, active compounds read low 1.02 | locus YOR316C, strain cot1, active compounds read low 0.976 | locus YPL051W, strain arl3, active compounds read low 0.998 | locus YPL055C, strain LGE1, active compounds read low 1.01 | locus YPL078C, strain atp4, active compounds read low 0.998 | locus YPL106C, strain sse1, active compounds read low 0.968 | locus YPL240C, strain hsp82, active compounds read low 0.992 | locus YPR119W, strain clb2, active compounds read low 0.979 | locus YPR141C, strain kar3, active compounds read low 0.981 | locus YPR163C, strain tif3, active compounds read low 1.01 | locus YPR167C, strain met16, active compounds read low 0.978 | strain wtn01, active compounds read low 1.04
